Source: PubChem BioAssay (NCATS)
Records with an inconclusive call do not appear. Active and inactive are the calls of the source. Unless noted, calls come from the whole dose curve; as a rule, active = well fitted curve in the direction sought with a large enough effect; inconclusive = small, poorly fitted or top-dose-only effect, or another doubt; inactive = no such curve, though single readings can be large; an effect the other way counts as inactive or inconclusive.

How the values were obtained:
[1] = OV-KATE Cancer Cell Toxicity qHTS against the NCATS CANVASS Library (AID 1347345)
In short: (§1)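 Per well, 1000 cells; exposure 72 h with compound at 11 final concentrations; readout CellTiter-Glo luminescence.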

[2] = OV-SAHO Cancer Cell Toxicity qHTS against the NCATS CANVASS Library (AID 1347348)
In short: as §1

[3] = Panc-1005 Cancer Cell Toxicity qHTS against the NCATS CANVASS Library (AID 1347349)
In short: as §1

[4] = SW1088 Cancer Cell Toxicity qHTS against the NCATS CANVASS Library (AID 1347350)
In short: as §1

[5] = COV-362 Cancer Cell Toxicity qHTS against the NCATS CANVASS Library (AID 1347352)
In short: (§2)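 Luminescent ATP read-out (CellTiter-Glo, 15min at room temperature) measures survival after cells face an 11-point compound series for 72 hours at 37 degrees C/5% CO2.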

[6] = UWB1.289-WTBRCA1 Cancer Cell Toxicity qHTS against the NCATS CANVASS Library (AID 1347354)
In short: as §2

[7] = G06 Cancer Cell Toxicity qHTS against the NCATS CANVASS Library (AID 1347368)
In short: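 Dog G06 glioma line, 500 cells/well; cpds pin-transferred, 11-pt; 72 hr, 37C/5% CO2; CellTiterGlo luminescence (ATP) endpoint.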

[8] = MCF7 Cancer Cell Toxicity qHTS against the NCATS CANVASS Library (AID 1347369)
In short: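 MCF7 cells (500/well) were exposed 72 h at 37 °C to compounds in an 11-point series. Viability was read as ATP content by CellTiterGlo luminescence.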

[9] = qHTS for Antimalaria activity screened against the NCATS CANVASS Library (AID 1347380)
In short: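 Dd2 strain, infected erythrocytes 2.5% Hct final / 0.3% parasitemia. 11-pt qHTS titration, 72 h, 37C, 5% O2, 5% CO2. Lysis buffer + SYBR Green, 18 h, fluorescence 485/535 nm.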

[10] = Secretion counterscreen for inhibitors of the SERCaMP assay screened against the NCATS CANVASS Library (AID 1347390)
In short: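 SH-SY5Y cells with constitutively secreted GLuc reporter, 1000 cells/well, treated 20 h at 37C with compounds at 0.001 - 77 uM final; secreted luciferase read as luminescence after coelenterazine; Brefeldin A as positive control.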

[11] = qHTS for activators of Nrf2/ARE signaling pathway screened against the NCATS CANVASS Library (AID 1347391)
In short: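 Plate ARE-bla HepG2 cells at 2000/well and let them settle 5 h. Pin-transfer compounds in DMSO, incubate 16 h at 37C. Load CCF4 for 2 h at room temperature and read blue/green fluorescence.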

[12] = test system: Zika virus NS2B-NS3 protease (linked construct); experiment: Primary screen NINDS Rhodamine qHTS for Zika virus inhibitors (AID 1347160)
In short: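 In 10 mM Tris-HCl pH 8.0 containing 0.01% Tween 20, linked NS2B-NS3 protease (25 nM final) is exposed to test compounds for 15 min. Cleavage of 1.5 microM Rhodamine110 substrate is tracked by fluorescence over 15 min.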

[13] = qHTS for inhibitors of ER calcium dysfunction: SERCaMP assay screened against the NCATS CANVASS Library (AID 1347393)
In short: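 qHTS in SH-SY5Y reporter cells: 16 h compound pretreatment, 4 h thapsigargin, then secreted Gaussia luciferase measured by luminescence.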

[14] = Confirmatory qHTS to identify inhibitors of SARS-CoV-2 cell entry (AID 1645844; calls by dose curve)
In short: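 HEK293-ACE2 cells (Expi293F stably expressing human ACE2) were pretreated with compounds for 1 hr at 37C, then infected with MLV-based particles carrying Wuhan-Hu-1 spike (C-terminal 19-aa truncation). Luciferase luminescence read after 48 hr; normalized to spike PP (100%) and bald PP (0%).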

[15] = Primary qHTS to identify inhibitors of SARS-CoV-2 cell entry (AID 1645846; calls by dose curve); details: SARS-CoV-2 pseudovirus cell entry assay, luminescence; activity change, negative = inhibition: at 57.1 µM (top of the series) unless noted; outcome: at 57.1 µM (top of the series) unless noted
In short: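 HEK293 cells stably expressing human ACE2, pre-treated 1 h with compound, then infected with MLV particles pseudotyped with Wuhan-Hu-1 spike (C-terminal 19-aa truncation). Luciferase luminescence after 48 h at 37 °C, normalised to spike PP and bald PP.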

[16] = VSVG counterscreen qHTS to identify inhibitors of SARS-CoV-2 cell entry (AID 1645847; calls by dose curve)
In short: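 HEK293-ACE2 cells (Expi293F, human ACE2) pretreated 1 h with compound, then infected with MLV-based VSV-G pseudotyped particles for 48 h at 37 C; luciferase luminescence normalized to VSV-G PP and bald PP wells.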

[17] = Primary qHTS for inhibitors of nuclear receptor binding SET domain protein 2 (NSD2) in an isogenic RCH-ACV NSD2 p.E1099K mutant (9B) (AID 1645876)
[18] = Primary qHTS for inhibitors of nuclear receptor binding SET domain protein 2 (NSD2) in an RCH-ACV wild type WT cells (2C) (AID 1645877)
[19] = molecular target: Cytochrome P450 2D6 (Homo sapiens) (UniProt P10635); experiment: Cytochrome P450 family 2 subfamily D member 6 (CYP2D6) small molecule antagonists: luciferase biochemical (cell-free) qHTS assay (AID 1645840; active = well fitted curve in the direction sought with a large enough effect in the repeat runs; an effect the other way counts as inactive or inconclusive)
In short: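 P450-Glo luminescent screen: recombinant CYP2D6 enzyme–proluciferin substrate mix preincubated with compound 10 min at room temperature, then NADPH regeneration added for 1 h at room temperature. Detection reagent added for 20 min; luciferin light read as relative luminescence units.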

[20] = qHTS assay to identify inhibitors of the type 1 interferon - major histocompatibility complex class I in skeletal muscle: Counter screen cell viability and HiBit confirmation (AID 1347412); details: iHSKM muscle cells + IFN-b, HiBiT or CellTiter-Glo, 24 h; for Potency: HiBiT
In short: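 CRISPR HLA-B*08:01-HiBit immortalized human myoblasts (C25cl48) stimulated with 4 ng/ml IFN-beta and compounds (12-point 1:3, top 46 uM final) for 24 h at 37 C. Duplicate plates read by HiBit lytic luminescence or CellTiter Glo ATP.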

Cytochrome P450 2D6 (Homo sapiens), sequence (P10635 whole entry, looked up): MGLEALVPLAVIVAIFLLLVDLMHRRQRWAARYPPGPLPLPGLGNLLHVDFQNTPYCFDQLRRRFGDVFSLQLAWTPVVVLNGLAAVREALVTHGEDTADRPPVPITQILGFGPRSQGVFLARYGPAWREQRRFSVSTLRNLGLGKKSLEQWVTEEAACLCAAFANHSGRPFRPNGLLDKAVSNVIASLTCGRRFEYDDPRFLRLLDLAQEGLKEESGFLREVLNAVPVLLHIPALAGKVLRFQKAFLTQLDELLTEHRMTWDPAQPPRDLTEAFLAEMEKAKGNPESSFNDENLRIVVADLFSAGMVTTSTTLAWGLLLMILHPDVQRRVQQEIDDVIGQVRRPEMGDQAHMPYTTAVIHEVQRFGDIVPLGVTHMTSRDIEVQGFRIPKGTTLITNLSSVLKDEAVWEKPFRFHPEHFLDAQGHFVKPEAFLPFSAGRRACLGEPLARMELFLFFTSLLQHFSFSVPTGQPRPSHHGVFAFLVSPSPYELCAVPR

CCCC[C@@H]1CC[C@H]2CCCC(CCCO)N12 (stereo not given in full)
inactive: Potency [1] | Potency [2] | Potency [3] | Potency [4] | Potency [5] | Potency [6] | Potency [7] | Potency [8] | Potency [10] | Potency [11]
active: Potency [9] 10.6 nM

CC[C@H]1CN2CCc3c([nH]c4cccc(OC)c34)[C@@H]2C[C@@H]1/C(=C\OC)C(=O)OC
inactive: Potency [1] | Potency [5] | Potency [6] | Potency [8] | Potency [9]
active: Potency [12] 24700 nM | Potency [13] 13600 nM

C/C=C1/CN2C3CC1C1=CCC(=O)N4c5ccccc5[C@@]3(C[C@@H]2C2=C[C@H]3C5CC6N(CC[C@@]67c6ccccc6N(C2=O)[C@@H]37)C/C5=C/C)[C@H]14 (stereo not given in full)
active: Potency [12] 31100 nM | Potency [3] 14900 nM | Potency [4] 14900 nM | Potency [7] 20900 nM | Potency [9] 1330 nM | Potency [10] 43100 nM | Potency [11] 7410 nM
inactive: Potency [1]

CO[C@H]1[C@H](O[C@H]2CC[C@]3(C=O)[C@H]4CC[C@]5(C)[C@@H](C6=CC(=O)OC6)CC[C@]5(O)[C@@H]4CC[C@]3(O)C2)O[C@H](C)[C@H](O)[C@@H]1OC
active: Potency [5] 236 nM | Potency [7] 296 nM | Potency [10] 767 nM
inactive: Potency [9] | Potency [11] | Potency [13]

C[C@]12CCC3[C@@H](CC[C@@H]4C[C@@H](O)CC[C@]34CO)[C@@]1(O)CC[C@@H]2C1=CC(=O)OC1 (stereo not given in full)
active: Potency [2] 2360 nM | Potency [5] 1880 nM | Potency [7] 1870 nM | Potency [8] 1170 nM | Potency [10] 7670 nM
inactive: Potency [9] | Potency [11] | Potency [13]

CCCCC1CC[C@H]2CCCC(CCC)N12 (stereo not given in full)
inactive: Potency [12] | Potency [1] | Potency [2] | Potency [3] | Potency [4] | Potency [5] | Potency [6] | Potency [7] | Potency [8] | Potency [9] | Potency [10] | Potency [11] | Potency [13]

C/C=C(\C)C(=O)N[C@@H](c1ccccc1)[C@@H](O)C(=O)O[C@H]1C[C@@]2(O)[C@@H](OC(=O)c3ccccc3)[C@@H]3[C@]4(OC(C)=O)CO[C@@H]4C[C@H](O)[C@@]3(C)C(=O)[C@H](OC(C)=O)C(=C1C)C2(C)C
-81.8%: activity change, negative = inhibition [15]
active: Potency [14] 4.3 nM | Potency [16] 108 nM | Potency [17] 26.3 nM | Potency [18] 26.3 nM

N#CC(O[C@@H]1O[C@H](CO[C@@H]2O[C@H](CO)[C@@H](O)[C@H](O)[C@H]2O)[C@@H](O)[C@H](O)[C@H]1O)c1ccccc1 (stereo not given in full)
inactive: Potency [19] | Potency [17] | Potency [18]

COC(=O)[C@]12CCC(C)(C)C[C@H]1[C@H]1C(=O)C=C3[C@@]4(C)C=C(C#N)C(=O)C(C)(C)[C@@H]4CC[C@@]3(C)[C@]1(C)CC2
active: Potency [15] 1000 nM | Potency [18] 5900 nM | Potency [20] 1570 nM

C[C@@H](C1CC[C@@]2(O)C3=CC(=O)[C@@H]4C[C@@H](O)[C@@H](O)C[C@]4(C)[C@H]3CC[C@]12C)[C@H](O)CCC(C)(C)O (stereo not given in full)
-30.2%: activity change, negative = inhibition [15]
inactive: Potency [19] | Potency [17] | Potency [18]

COC(=O)[C@@]12OC[C@]34[C@H]([C@@H](O)[C@@H]1O)[C@@]1(C)CC(=O)C(O)=C(C)[C@@H]1C[C@H]3OC(=O)[C@H](OC(=O)/C=C(\C)C(C)C)[C@@H]24
active: Potency [17] 296 nM | Potency [18] 235 nM | Potency [20] 88.3 nM
inactive: activity change, negative = inhibition ([20]; Viability, at 45.9 µM (top of the series)) -8.02%

Cn1c(COP(=O)(NCCBr)NCCBr)cnc1[N+](=O)[O-]
-15%: activity change, negative = inhibition [15]
active: Potency [18] 18600 nM

COC12C(COC(N)=O)C3=C(C(=O)C(C)=C(N)C3=O)N1CC1C2N1C (stereo not given)
active: Potency [17] 1660 nM | Potency [18] 1050 nM

C[C@]12COC(=O)C[C@@H]1CC[C@@H]1[C@@H]2CC[C@@]2(C)[C@H]1CC[C@]2(C)O
-8.16%: activity change, negative = inhibition [15]

COc1cc(C)[nH]c(=O)c1CNC(=O)c1c(C)n([C@H](C)C2CCN(CC(F)(F)F)CC2)c2ccccc12
inactive: Potency [18]
4.42%: activity change, negative = inhibition [15]

Cn1c(/C=C/CO)c(CO)c2c1C(=O)C=C(N1CC1)C2=O
inactive: Potency [15] | Potency [17] | Potency [18]

CC(=O)O[C@@]12CO[C@@H]1C[C@H](O)[C@@]1(C)C(=O)[C@H](O)C3=C(C)[C@@H](O)C[C@@](O)([C@@H](OC(=O)c4ccccc4)[C@H]21)C3(C)C
inactive: Potency [17]

COC[C@H]1OC(=O)c2coc3c2[C@@]1(C)C1=C(C3=O)[C@@H]2CC[C@H](O)[C@@]2(C)C[C@H]1OC(C)=O
active: Potency [17] 13200 nM | Potency [18] 11800 nM
